HIF activator: HIF pathway transcriptional activators, primary screen, cell-based, U2OS HRE-luciferase, luminescence | U2OS HRE-luciferase reporter; normalized: DMSO 0%, desferrioxamine 100% | activation, % at 7.5 µM (by protocol) | actives 0.32% (n = 300,000);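 active means mean activation of at least 10% of the iron chelator positive control signal, with at least half of replicates also reaching 10%; inconclusive means mean and replicate majority disagree about reaching 10%; inactive means mean and most replicates under 10%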
ARNT TACC3 PPI: disruptors of ARNT/TACC3 protein interaction, primary screen, biochemical, AlphaScreen, single concentration; AlphaScreen His-ARNT PAS-B/GST-TACC3 binding, luminescence; TACC3 fragment carries E629A point mutation; actives 0.66% (n = 390,000); AID 623870, 2012; inhibition, % at 9.99 µM;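 active means mean inhibition of replicates at least 50% and at least half of replicates each reaching 50%; inconclusive means half or more replicates reach 50% but mean below 50%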;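 further: 0% = complete ARNT plus TACC3 wells and 100% = ARNT alone without TACC3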
HSF1 inhib: HSF1 inhibitors in luciferase reporter cells, primary screen, cell-based, NIH3T3, luminescence. actives 0.77% (n = 300,000). activity change, negative = inhibition, % at 7.5 µM (by protocol). NIH3T3-HGL HSE-luciferase, MG132-induced, luminescence 8 h; active compounds read low. AID 2098, 2009;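 active means more than half of replicate wells show activity change below -50%, luminescence cut by over half; inconclusive means some wells, but at most half, below -50%; inactive means no replicate well below -50%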;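 further: luciferase reports HSF-1 transcriptional activity via heat shock element; 0% = median of DMSO wells and -100% = zero luminescence signal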
HSF1 activator: HSF-1 activators, primary screen, NIH3T3-HGL cells, MG132 stress, luminescence, single point; NIH3T3-HGL HSF-1 luciferase reporter, 8 h; 100% = twice DMSO control signal; activation, % at 9 µM; actives 1.7% (n = 300,000); AID 504408, 2011;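 active means mean replicate activation of at least 50% with a set share of replicates each reaching 50%; inconclusive means only one of those two conditions met; inactive means mean below 50% and too few replicates reaching it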;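 further: 0% = median of the neutral control wells and 100% = twice that signal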
HSP90 refold inh: HSP90 inhibitors, primary screen, cell lysate, luminescence. Rabbit reticulocyte lysate, luciferase refolding luminescence, 3 h. inhibition, % at 5.6 µM. actives 0.91% (n = 290,000). AID 1789, 2009;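 active means inhibition above the screen-wide mean plus 3 SD, computed separately per campaign, cut at about 16% in these data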;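 further: 0% = DMSO wells and 100% = 60 µM geldanamycin wells; inhibitors lower the luminescence because luciferase stays unfolded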
* = called active by the depositor. An excerpt weighted towards active compounds, which were near 3.1% of everything screened.

`CNC(=O)C1C(=S)NC(N)=C(C#N)C1c1ccccc1` (stereo not drawn) gave HIF activator -0.3, ARNT TACC3 PPI 5.2, HSF1 inhib -72.2*, HSF1 activator -74.5 and HSP90 refold inh 1.6.
`O=S1(=O)Nc2c(ccc3cccnc23)-c2ccccc21` gave HIF activator 1.5, ARNT TACC3 PPI 69.0*, HSF1 inhib 142.1, HSF1 activator 157.8* and HSP90 refold inh 0.8.
`O=C(Nc1ccc(N2CCOCC2)c(Cl)c1)c1cc2ccccc2o1` gave HIF activator 6.8, ARNT TACC3 PPI 2.1, HSF1 inhib 31.1, HSF1 activator 55.2* and HSP90 refold inh -3.6.
`CC1(C)CN=C(N(C(=O)Nc2ccccc2)c2ccccc2F)S1` gave HIF activator -0.1, ARNT TACC3 PPI -12.5, HSF1 inhib -3.2, HSF1 activator 19.9 and HSP90 refold inh 3.3.
BrC(/C=N/Nc1nc(N2CCOCC2)nc(N2CCOCC2)n1)=C/c1ccccc1 was read as HIF activator 0.1, ARNT TACC3 PPI 6.1, HSF1 inhib 46.7, HSF1 activator 64.2* and HSP90 refold inh 1.3.
Screening CC1=CCC2C(=O)N(c3ccc(C)c(Br)c3)C(=O)C2C1 (stereo not drawn) returned HIF activator -0.3, HSF1 inhib -76.2*, HSF1 activator -80.6 and HSP90 refold inh -0.4.
COC(=O)c1cc(S(=O)(=O)C(C)C)c(S(C)=O)s1 (stereo not drawn) was read as HIF activator 0.0, ARNT TACC3 PPI -2.8, HSF1 inhib 52.8, HSF1 activator 90.1* and HSP90 refold inh 4.7.
CCN(CC)c1ccc(/C=N/NC(=O)c2c(Cl)cnn2C)c(O)c1 was read as HIF activator 14.9*, ARNT TACC3 PPI 66.3*, HSF1 inhib -11.9, HSF1 activator 0.2 and HSP90 refold inh -8.1.
Screening CCOC(=O)N1CCC(NC(=O)CS(=O)(=O)Cc2nc(-c3cccc(Cl)c3)oc2C)CC1 returned HIF activator 0.4, ARNT TACC3 PPI 0.7, HSF1 inhib 9.2, HSF1 activator 17.4 and HSP90 refold inh -4.8.
COc1c(Br)cc(Br)cc1/C=N/NC(=O)c1cccnc1 was read as HIF activator 1.2, ARNT TACC3 PPI 3.3, HSF1 inhib -10.3, HSF1 activator -7.0 and HSP90 refold inh -4.5.
`Cc1ccccc1S(=O)(=O)N1C[C@H](O)COC[C@@H]2O[C@@H](CC(=O)NCc3ccccc3Cl)CC[C@H]21` gave ARNT TACC3 PPI 2.8.
For O=C(Nc1ccc2c(c1)CCC2)c1ccc(Br)o1 the results were HIF activator 3.5, ARNT TACC3 PPI -1.2, HSF1 inhib 21.3, HSF1 activator 39.0 and HSP90 refold inh 5.5.
CCCNC(=O)[C@H]1[C@H](CO)[C@H]2Cn3c(ccc(C4=CCCC4)c3=O)[C@@H]1N2CCC(F)(F)F was read as ARNT TACC3 PPI -1.6.
For Cc1ccc(C(=O)Nc2ccc3c(c2)CCC3)o1 the results were HIF activator 1.2, ARNT TACC3 PPI 0.8, HSF1 inhib 32.2, HSF1 activator 63.2* and HSP90 refold inh 1.8.
For O=C(O)c1ccc(CN2C(=O)c3cccc4c([N+](=O)[O-])ccc(c34)C2=O)cc1 the results were HIF activator -0.6, ARNT TACC3 PPI 1.7, HSF1 inhib -83.5*, HSF1 activator -82.0 and HSP90 refold inh 4.2.
Screening CO[C@H]1CN(C)C(=O)c2cc(NC(=O)NC(C)C)ccc2OC[C@H](C)N(C(=O)C2CCC2)C[C@@H]1C returned ARNT TACC3 PPI -5.9.
Screening O=C(C[C@@H]1C[C@H]2c3cc(NS(=O)(=O)c4ccc(F)cc4)ccc3O[C@H]2[C@H](CO)O1)NCc1ccc(Cl)cc1 returned ARNT TACC3 PPI 6.2.
For CCN1CCN(CCCNC(=O)c2ccc3c(Cl)c4c(nc3c2)CCCC4)CC1 the results were HIF activator 7.6, ARNT TACC3 PPI -11.3, HSF1 inhib 72.7, HSF1 activator 96.7* and HSP90 refold inh 4.0.
Screening O=C([C@@H]1[C@@H](CO)[C@@H]2Cn3c(cccc3=O)[C@@H]2N1CC1CCCC1)N1CCCCC1 returned ARNT TACC3 PPI 31.2.
Screening CCC1CCc2sc(C(=O)O)cc2C1 (stereo not drawn) returned HIF activator 64.9*, ARNT TACC3 PPI -14.1, HSF1 inhib -4.3, HSF1 activator 9.4 and HSP90 refold inh 1.4.
`COc1cccc(-c2ccc3c(c2)[C@H]2[C@H](CCN2C(=O)Cc2ccccc2)[C@@H](CO)N3)c1` gave ARNT TACC3 PPI -5.3.
For CC(OC(=O)/C=C/c1ccc2ccccc2n1)C(=O)NCc1ccccc1 (stereo not drawn) the results were HIF activator 1.3, ARNT TACC3 PPI 0.8, HSF1 inhib 79.8 and HSF1 activator 121.7*.
COC(=O)C1=NN(C(=O)c2cccc(Br)c2)C(O)(c2ccc(Cl)cc2)C1 (stereo not drawn) was read as HIF activator -0.3, ARNT TACC3 PPI -0.1, HSF1 inhib 114.4, HSF1 activator 183.2* and HSP90 refold inh -3.2.
For CO[C@@H]1CN(C)C(=O)c2ccc(NC(=O)c3cc(C)on3)cc2OC[C@@H](C)N(C(C)=O)C[C@@H]1C the results were ARNT TACC3 PPI -9.0.
Screening C[C@@H]1CN([C@H](C)CO)C(=O)c2cc(C3=CCCCC3)cnc2O[C@@H]1CN(C)C(=O)c1ccccn1 returned ARNT TACC3 PPI -5.3.
Screening COC(=O)c1ccc(NC(=O)Cn2nc(-c3ccncc3)nc2SCC(=O)Nc2nccs2)cc1 returned HIF activator -0.2, ARNT TACC3 PPI -3.2, HSF1 inhib -16.0, HSF1 activator -32.0 and HSP90 refold inh 1.9.
Screening CNC[C@@H]1Oc2c(NS(=O)(=O)c3cccs3)cccc2C(=O)N([C@@H](C)CO)C[C@@H]1C returned ARNT TACC3 PPI -1.1.
For O=C(Nc1ccc(Cl)cc1)NN1CC(=O)N(c2cccc(C(F)(F)F)c2)CC1=O the results were HIF activator 29.0*, ARNT TACC3 PPI -6.9, HSF1 inhib 1.6, HSF1 activator 5.3 and HSP90 refold inh -3.1.
For C[C@@H]1CN([C@H](C)CO)C(=O)c2cc(NC(=O)Cc3ccccc3)ccc2O[C@@H](C)CCCCO[C@@H]1CN(C)S(=O)(=O)c1ccccc1 the results were ARNT TACC3 PPI -6.4.
`Cc1nnc(-c2ccccc2)nc1N(C)C` gave HIF activator 701.5*, ARNT TACC3 PPI -1.1, HSF1 inhib -1.5, HSF1 activator 24.4 and HSP90 refold inh 0.0.
For COc1ccc(C(=O)Oc2c(CN3CCOCC3)cc(Cl)c3cccnc23)cc1 the results were HIF activator -6.3, ARNT TACC3 PPI 64.7*, HSF1 inhib -11.1, HSF1 activator -10.3 and HSP90 refold inh 3.8.

High-throughput results from PubChem.
